# MEX-5 binding – MEX-5 zinc finger RNA-binding disruptors – biochemical, C. elegans, fluorescence polarization, MLPCN library, primary screen | Zinc finger protein mex-5 (Caenorhabditis elegans), Q9XUB2 | MEX-5/FITC-TCR2 RNA binding; stronger effect = lower value | activity score (negative = inhibition of binding), % at 10 µM | 300,000 tested, 0.38% active | AID 1832, 2009;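 active = inhibition past about -25% in most replicates, and total fluorescence under double the plate's negative control median, limit read from the data; inconclusive = replicates evenly split on the limit, or fluorescence at least double controls; inactive = too little inhibition in most replicates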;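 also: 0% = DMSO and -100% = 5 µM competing unlabeled TCR2 RNA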
# MCL1-BIM inh – inhibitors of MCL1 binding to BIM-BH3, primary screen, biochemical, fluorescence polarization; Induced myeloid leukemia cell differentiation protein Mcl-1 (Homo sapiens), Q07820; GST-MCL1 / FITC-Bim-BH3 fluorescence polarization; inhibition, % at 10.9 µM; 320,000 tested, 0.68% active; AID 2057, 2009;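 active = inhibition above the mean inhibition of all tested compounds plus 3 SD, set per campaign, cut at about 40% in these data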;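 also: 0% = DMSO wells and 100% = unlabeled Bim-BH3 peptide control; higher means more loss of mP so more displacement of Bim peptide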
# EBV gp42 inh – Epstein-Barr virus gp42 inhibitors, primary screen, biochemical, uHTS, fluorescence polarization. AID 1085, 2008. 220,000 tested, 0.42% active. Glycoprotein 42 (Epstein-Barr virus (strain AG876)), Q1HVG2. Fluorescence polarization binding assay, mP read-out. inhibition, % (tested at 21.74 µM); in the data active = inhibition above about 50%
# GLD-1 RNA inh – GLD-1/TGE RNA complex disruptors, primary screen, biochemical, fluorescence polarization. Female germline-specific tumor suppressor gld-1 (Caenorhabditis elegans), Q17339. purified GLD-1 + fluorescein TGE RNA. inhibition, % at 5.96 µM. 320,000 tested, 0.44% active. AID 2280, 2010;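 active = percent inhibition above a per-plate cutoff, the plate mean of test compounds plus 3 SD, cut at about 30% in these data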;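 also: 0% = DMSO wells with GLD-1 and probe and 100% = wells lacking GLD-1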
# Target sequence (Q17339 whole entry, looked up): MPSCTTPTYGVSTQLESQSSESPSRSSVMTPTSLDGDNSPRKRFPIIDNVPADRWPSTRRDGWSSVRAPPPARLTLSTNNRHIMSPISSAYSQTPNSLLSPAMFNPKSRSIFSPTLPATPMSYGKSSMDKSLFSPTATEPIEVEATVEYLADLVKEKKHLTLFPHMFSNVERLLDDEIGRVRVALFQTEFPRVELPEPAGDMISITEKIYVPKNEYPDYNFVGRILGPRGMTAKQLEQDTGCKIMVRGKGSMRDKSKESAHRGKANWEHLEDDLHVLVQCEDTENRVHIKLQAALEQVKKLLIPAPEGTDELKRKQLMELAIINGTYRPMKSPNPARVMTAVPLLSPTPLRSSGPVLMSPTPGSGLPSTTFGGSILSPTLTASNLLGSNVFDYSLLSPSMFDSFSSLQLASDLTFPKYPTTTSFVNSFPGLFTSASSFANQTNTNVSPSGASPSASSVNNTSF
# Bcl-xL primary – inhibitors of human Bcl-xL, primary screen, biochemical, fluorescence polarization, HTS. Bcl-2-like protein 1 (Homo sapiens), Q07817. GST-Bcl-xL / FITC-Bim BH3 peptide fluorescence polarization. inhibition, % at 10.9 µM. 320,000 tested, 0.7% active. AID 2129, 2009;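 active = inhibition above the mean of all tested compounds plus 3 SD, cutoff set per campaign, cut at about 30% in these data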;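 also: 0% = DMSO wells and 100% = unlabeled Bim-BH3 peptide competitor; inhibitors lower millipolarization by displacing the labeled peptide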
# Numbers without * were called inactive; ? = inconclusive; · = no result shown. This is a sample that favours compounds with a hit; in the whole collection about 1.3% have one here.
SMILES,MEX-5 binding,MCL1-BIM inh,EBV gp42 inh,GLD-1 RNA inh,Bcl-xL primary
O=C(COC(=O)c1cnccn1)Nc1c(Cl)cc(Cl)cc1Cl,·,-3,·,0,2
Cn1ccnc1Sc1nc2ccccc2nc1NS(=O)(=O)c1ccccc1,-11,39,12,39*,34*
O=C(O)c1cccc(CN2C(=O)c3ccccc3C2=O)c1,0,-3,·,-5,4
COc1ccc(-c2nc(CSCC(=O)NCCCN3CCCC3=O)c(C)o2)cc1OC,0,3,·,4,5
CCCOC(=O)c1ccc(NC(=O)c2cc(=O)[nH]c3ccccc23)cc1,1,1,-4,3,1
Cc1ccc(NCN2C(=O)C3C4C=CC(C4)C3C2=O)cc1 (centres undefined),3,0,-1,4,2
O=C(CSCc1c(F)cccc1Cl)NCc1cccnc1,0,-14,-8,9,-2
CC1(C)CC(=O)C=C(NNC(=O)c2ccccc2O)C1,-3,17,-17,53*,16
O=C(CN1C(=O)c2ccccc2S1(=O)=O)Nc1ncccn1,0,9,·,10,7
CCCCN1C(=O)/C(=C2/Sc3ccccc3N2C)S/C1=N\c1ncn[nH]1,-69*,-39,-116,-41,-33
CCOc1ccc(S(=O)(=O)Nc2cc(SCC(=O)O)c(O)c3ccccc23)cc1,-51*,·,·,·,·
COc1cccc(NC(=S)NC(=O)/C=C/c2ccco2)c1,-11,36,·,18,19
CCOc1ccc(NS(=O)(=O)c2ccc(C(=O)N3CCC3)cc2)cc1,1,7,·,-4,-2
Cn1ncc(Cl)c1C(=O)N/N=C/c1cccc(OC2CSC2)c1,-36*,7,12,4,4
CCCCNc1ccc2c3c(cccc13)C(=O)N(CCCC)C2=O,?,·,181*,·,·
Cc1cc[n+](-c2[nH]c(=O)sc2/C=N/N=C(\[O-])c2ccccc2)cc1C,?,·,137*,·,·
CCN(CC)CCN1CCn2c3c(c4cc(C)ccc42)CCCC31 (centres undefined),-13,46*,1,10,36*
CC(=O)N(C(C)=O)N1C(=O)c2cccc3c(N4CCOCC4)ccc(c23)C1=O,?,28,-22,33*,43*
CCCOc1ccc(N2C(=O)CC(NCCNc3ccc(S(=O)(=O)CC)cc3)C2=O)cc1 (centres undefined),2,4,-14,2,59*
COC(=O)C(NS(=O)(=O)c1ccc(C)cc1)c1ccccc1 (centres undefined),2,-3,-8,6,5
C#CCn1cc(C=C2C(=O)c3ccccc3C2=O)c2ccccc21,-2,·,95*,·,·
C[N+](C)(C)CC(=O)N/N=C/c1c2ccccc2cc2ccccc12,-3,9,·,-18,12
COc1cc2c3nnc(-c4ccc(F)cc4)c-3cn(Cc3ccc(C)cc3)c2cc1OC,?,-16,-118,-4,13
Cc1nc2cc(C(=O)O)ccc2n1C1CCCCC1,-2,5,-16,2,0
COC(=O)c1cc(NC(=O)c2ccccc2)c(=O)oc1/C=C/Nc1ccc(Oc2ccccc2)cc1,-9,·,186*,·,·
SMILES,MEX-5 binding,MCL1-BIM inh,EBV gp42 inh,GLD-1 RNA inh,Bcl-xL primary
N#Cc1ccccc1,·,7,·,1,5
O=C(c1ccco1)N1CCN(c2ncnc3c(-c4ccc(Cl)cc4)nsc23)CC1,-29*,9,·,4,6
Cc1ccc(CNC(=O)/C(C#N)=C\c2ccc(N(C)C)cc2)cc1,-60*,-9,-26,-62,-2
CCN1C(=O)/C(=C\c2ccc(-c3ccc([N+](=O)[O-])cc3OC)o2)SC1=Nc1cccc(C(=O)O)c1,-7,·,81*,·,·
CC(=O)Nc1ccc(C(=O)NCC2CCCCC2)cc1,-3,-10,·,2,-1
N#CC1CC(c2ccc([N+](=O)[O-])cc2)=NN1c1ccc([N+](=O)[O-])cc1 (centres undefined),-14,-73,94*,-19,-38
O=C(CCCc1ccccc1)Nc1ccnn1C1CCN(Cc2ccc(CO)o2)CC1,2,7,·,6,6
Cc1coc(NC(=O)CSc2nc(-c3ccc(Cl)cc3)cc(C(F)(F)F)c2C#N)n1,-4,40*,-35,6,45*
COc1cc2c(cc1NC(=O)CN1C(=O)NC3(CCc4ccccc43)C1=O)oc1ccccc12 (centres undefined),3,-7,62*,9,1
O=C(N/N=C/c1cc(Br)cc(Cl)c1O)c1ccc2c(c1)OCO2,-2,0,·,0,-8
C=CCn1c(=O)/c(=C/c2ccc(C)o2)s/c1=C(/C#N)C(=O)c1ccccc1,-27*,-50,16,-51,-40
Cc1ccc(-c2ccc(=O)n(CC(=O)NCCN3CCCCC3C)n2)cc1 (centres undefined),-1,41*,-12,12,34*
CCOC(=O)C1=C(C)N(c2ccc(C)cc2)C(=O)/C1=C\c1ccc(O)c(OC)c1,3,3,-4,6,10
Cc1ccc(-c2cc(C(=O)Nc3cc(C)on3)no2)cc1,0,28,11,47*,37*
Nc1ccc(N(CCO)CCO)cc1,-28*,43*,-6,22,42*
Cc1ccc(S(=O)(=O)N2CC=C(c3c(C)n(C)c4ccccc34)CC2)cc1,0,28,-15,14,17
O=C(O)CSc1cc(NS(=O)(=O)c2cccc([N+](=O)[O-])c2)c2ccccc2c1O,-66*,·,-2,·,·
CSc1nc(O)c(N=Nc2ccc(F)cc2F)c(=O)[nH]1,4,42*,·,-12,37*
O=C(CCSc1nc2ccccc2s1)N/N=C/c1c(O)ccc2ccccc12,-46*,2,-119,-3,1
CC(C)(C)c1ccc(/C=C2\Oc3cc(O)ccc3C2=O)cc1,-27*,-4,·,17,6
CC1(C)Cc2c(c(N3CCCC3)nc3sc4c(N5CCNCC5)ncnc4c23)CO1,1,0,-16,3,6
Cc1cc(C)c(C#N)c(SCC(=O)N2CCCCC2)n1,-1,-10,119*,-1,1
COc1ccccc1C(=O)Nc1nnc(-c2ccccc2)s1,2,-1,·,10,47*
CCOc1ccc(C(=O)NN2C(=O)C3C4C=CC(O4)C3C2=O)cc1 (centres undefined),-3,0,-13,-1,5
O=C(CS(=O)(=O)c1cn(Cc2ccc(Cl)cc2)c2ccccc12)N1CCCCC1,0,25,-10,7,30*

# Compound activity from PubChem BioAssay.
